The record followed here is ChEMBL document CHEMBL1961873, “Compounds: GSK PKIS; Assays: Nanosyn kinase panel” (2012).

The target of experiment [1] is Sphingosine kinase 1 (Homo sapiens) (UniProt Q9NYA1). The conditions noted are these: at 1 µM.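 Note: mean SPHK1 inhibition value reported from the GSK PKIS kinase panel screen.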
The target in experiment [2] is T1, Sphingosine kinase 2 (Homo sapiens) (UniProt Q9NRA0).
T1 sequence (whole entry): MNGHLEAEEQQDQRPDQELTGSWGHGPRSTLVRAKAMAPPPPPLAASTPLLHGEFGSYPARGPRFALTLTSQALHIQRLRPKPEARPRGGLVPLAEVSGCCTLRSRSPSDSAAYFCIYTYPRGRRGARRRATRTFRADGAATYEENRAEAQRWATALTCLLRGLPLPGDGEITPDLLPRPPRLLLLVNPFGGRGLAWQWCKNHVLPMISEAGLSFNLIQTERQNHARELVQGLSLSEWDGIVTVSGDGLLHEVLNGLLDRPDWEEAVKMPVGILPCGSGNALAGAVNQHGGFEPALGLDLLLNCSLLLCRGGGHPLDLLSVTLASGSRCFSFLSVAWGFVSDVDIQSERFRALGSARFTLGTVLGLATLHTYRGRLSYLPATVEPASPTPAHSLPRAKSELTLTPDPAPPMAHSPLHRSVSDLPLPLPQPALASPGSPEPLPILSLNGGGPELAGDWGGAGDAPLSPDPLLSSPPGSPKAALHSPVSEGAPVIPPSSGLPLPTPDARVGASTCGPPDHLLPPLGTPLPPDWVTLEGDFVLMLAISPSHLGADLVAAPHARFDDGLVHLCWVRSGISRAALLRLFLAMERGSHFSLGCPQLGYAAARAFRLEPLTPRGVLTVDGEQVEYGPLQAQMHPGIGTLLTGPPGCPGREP
Conditions: at 0.1 µM.

Experiment [3] addresses T1, Sphingosine kinase 2 (Homo sapiens). Conditions: at 1 µM.
For experiment [4], the target named is Casein kinase II subunit alpha (Homo sapiens) (UniProt P68400). Conditions: at 0.1 µM.
Casein kinase II subunit alpha (Homo sapiens), sequence (P68400 whole entry, looked up): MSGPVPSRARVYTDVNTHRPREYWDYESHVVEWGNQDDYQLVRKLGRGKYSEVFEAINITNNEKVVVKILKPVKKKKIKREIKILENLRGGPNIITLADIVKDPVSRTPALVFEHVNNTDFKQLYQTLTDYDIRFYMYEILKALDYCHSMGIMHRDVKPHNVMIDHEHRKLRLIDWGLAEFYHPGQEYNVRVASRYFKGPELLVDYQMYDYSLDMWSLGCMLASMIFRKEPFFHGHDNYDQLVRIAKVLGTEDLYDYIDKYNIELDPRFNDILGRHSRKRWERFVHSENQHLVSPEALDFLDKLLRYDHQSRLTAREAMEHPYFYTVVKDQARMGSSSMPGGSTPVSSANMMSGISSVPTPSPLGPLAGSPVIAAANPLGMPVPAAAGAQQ
Experiment [5] has the same target. The conditions noted are these: at 1 µM.
Experiment [6] concerns the target T2, Inhibitor of nuclear factor kappa-B kinase subunit alpha (Homo sapiens) (UniProt O15111).
T2 sequence (whole entry): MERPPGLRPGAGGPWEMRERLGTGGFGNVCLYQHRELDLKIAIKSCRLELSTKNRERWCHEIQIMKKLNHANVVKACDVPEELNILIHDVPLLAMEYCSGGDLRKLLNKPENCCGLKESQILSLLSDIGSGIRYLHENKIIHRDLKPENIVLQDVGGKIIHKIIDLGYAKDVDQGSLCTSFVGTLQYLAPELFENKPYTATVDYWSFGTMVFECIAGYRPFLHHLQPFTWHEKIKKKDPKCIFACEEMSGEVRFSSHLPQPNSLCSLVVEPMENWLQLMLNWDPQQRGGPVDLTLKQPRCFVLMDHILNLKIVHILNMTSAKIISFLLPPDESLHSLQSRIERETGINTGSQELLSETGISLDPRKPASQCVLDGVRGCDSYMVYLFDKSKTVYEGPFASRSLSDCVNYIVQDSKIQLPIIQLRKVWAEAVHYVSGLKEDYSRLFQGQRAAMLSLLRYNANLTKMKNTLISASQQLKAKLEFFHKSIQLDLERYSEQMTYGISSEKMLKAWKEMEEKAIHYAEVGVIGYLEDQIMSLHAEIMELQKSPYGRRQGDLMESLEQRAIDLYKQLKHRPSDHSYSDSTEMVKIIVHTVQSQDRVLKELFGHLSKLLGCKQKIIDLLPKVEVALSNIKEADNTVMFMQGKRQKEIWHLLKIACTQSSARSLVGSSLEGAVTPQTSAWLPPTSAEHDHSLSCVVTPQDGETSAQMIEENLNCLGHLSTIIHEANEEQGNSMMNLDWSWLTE
Conditions: at 0.1 µM.

Experiment [7] has as its target T2, Inhibitor of nuclear factor kappa-B kinase subunit alpha (Homo sapiens). The conditions noted are these: at 1 µM.
In experiment [8] the target is T3, Inhibitor of nuclear factor kappa-B kinase subunit beta (Homo sapiens) (UniProt O14920).
T3 sequence (whole entry): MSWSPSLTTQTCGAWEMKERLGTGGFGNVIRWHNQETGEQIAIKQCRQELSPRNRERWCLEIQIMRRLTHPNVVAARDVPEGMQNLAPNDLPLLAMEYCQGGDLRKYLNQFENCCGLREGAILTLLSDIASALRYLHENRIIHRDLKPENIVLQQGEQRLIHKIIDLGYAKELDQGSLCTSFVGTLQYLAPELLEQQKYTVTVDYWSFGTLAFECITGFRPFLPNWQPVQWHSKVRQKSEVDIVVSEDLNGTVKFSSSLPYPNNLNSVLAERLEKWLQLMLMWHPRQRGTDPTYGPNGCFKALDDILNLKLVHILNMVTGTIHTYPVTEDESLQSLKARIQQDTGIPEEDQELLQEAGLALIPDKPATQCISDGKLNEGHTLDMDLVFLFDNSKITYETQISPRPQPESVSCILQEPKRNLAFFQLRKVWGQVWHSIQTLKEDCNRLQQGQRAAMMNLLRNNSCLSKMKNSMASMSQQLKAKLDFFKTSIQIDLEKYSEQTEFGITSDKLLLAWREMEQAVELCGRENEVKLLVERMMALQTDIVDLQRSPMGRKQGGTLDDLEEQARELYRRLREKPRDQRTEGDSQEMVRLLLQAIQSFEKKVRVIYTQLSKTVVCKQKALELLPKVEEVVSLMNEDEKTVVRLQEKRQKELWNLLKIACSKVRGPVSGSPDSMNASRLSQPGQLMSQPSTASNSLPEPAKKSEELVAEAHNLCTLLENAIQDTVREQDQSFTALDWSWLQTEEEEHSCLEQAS
Conditions: at 0.1 µM.

Experiment [9] deals with T3, Inhibitor of nuclear factor kappa-B kinase subunit beta (Homo sapiens). The conditions noted are these: at 1 µM.
Experiment [10] addresses T4, Inhibitor of nuclear factor kappa-B kinase subunit epsilon (Homo sapiens) (UniProt Q14164).
T4 sequence (whole entry): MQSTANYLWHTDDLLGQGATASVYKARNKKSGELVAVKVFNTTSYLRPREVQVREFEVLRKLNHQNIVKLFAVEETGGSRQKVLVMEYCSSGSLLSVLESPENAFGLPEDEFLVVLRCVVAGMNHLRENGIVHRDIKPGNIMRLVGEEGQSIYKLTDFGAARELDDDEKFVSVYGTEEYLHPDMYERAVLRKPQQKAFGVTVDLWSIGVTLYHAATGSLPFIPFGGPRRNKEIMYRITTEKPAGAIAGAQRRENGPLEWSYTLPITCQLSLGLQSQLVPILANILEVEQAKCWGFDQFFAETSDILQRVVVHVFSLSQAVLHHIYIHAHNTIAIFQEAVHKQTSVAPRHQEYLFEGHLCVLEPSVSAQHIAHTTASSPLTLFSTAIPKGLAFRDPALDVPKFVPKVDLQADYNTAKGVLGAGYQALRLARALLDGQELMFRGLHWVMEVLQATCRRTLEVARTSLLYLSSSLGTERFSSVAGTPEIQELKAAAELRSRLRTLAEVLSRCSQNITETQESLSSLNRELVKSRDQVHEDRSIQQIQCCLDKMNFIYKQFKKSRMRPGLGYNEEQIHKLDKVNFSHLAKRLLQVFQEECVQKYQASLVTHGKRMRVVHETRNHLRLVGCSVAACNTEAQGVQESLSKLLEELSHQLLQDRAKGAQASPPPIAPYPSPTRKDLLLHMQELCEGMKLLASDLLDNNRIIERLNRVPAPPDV
The conditions noted are these: at 0.1 µM.

In experiment [11] the target is T4, Inhibitor of nuclear factor kappa-B kinase subunit epsilon (Homo sapiens). Conditions: at 1 µM.
In experiment [12] the target is T5, Serine/threonine-protein kinase Nek1 (Homo sapiens) (UniProt Q96PY6).
T5 sequence (whole entry): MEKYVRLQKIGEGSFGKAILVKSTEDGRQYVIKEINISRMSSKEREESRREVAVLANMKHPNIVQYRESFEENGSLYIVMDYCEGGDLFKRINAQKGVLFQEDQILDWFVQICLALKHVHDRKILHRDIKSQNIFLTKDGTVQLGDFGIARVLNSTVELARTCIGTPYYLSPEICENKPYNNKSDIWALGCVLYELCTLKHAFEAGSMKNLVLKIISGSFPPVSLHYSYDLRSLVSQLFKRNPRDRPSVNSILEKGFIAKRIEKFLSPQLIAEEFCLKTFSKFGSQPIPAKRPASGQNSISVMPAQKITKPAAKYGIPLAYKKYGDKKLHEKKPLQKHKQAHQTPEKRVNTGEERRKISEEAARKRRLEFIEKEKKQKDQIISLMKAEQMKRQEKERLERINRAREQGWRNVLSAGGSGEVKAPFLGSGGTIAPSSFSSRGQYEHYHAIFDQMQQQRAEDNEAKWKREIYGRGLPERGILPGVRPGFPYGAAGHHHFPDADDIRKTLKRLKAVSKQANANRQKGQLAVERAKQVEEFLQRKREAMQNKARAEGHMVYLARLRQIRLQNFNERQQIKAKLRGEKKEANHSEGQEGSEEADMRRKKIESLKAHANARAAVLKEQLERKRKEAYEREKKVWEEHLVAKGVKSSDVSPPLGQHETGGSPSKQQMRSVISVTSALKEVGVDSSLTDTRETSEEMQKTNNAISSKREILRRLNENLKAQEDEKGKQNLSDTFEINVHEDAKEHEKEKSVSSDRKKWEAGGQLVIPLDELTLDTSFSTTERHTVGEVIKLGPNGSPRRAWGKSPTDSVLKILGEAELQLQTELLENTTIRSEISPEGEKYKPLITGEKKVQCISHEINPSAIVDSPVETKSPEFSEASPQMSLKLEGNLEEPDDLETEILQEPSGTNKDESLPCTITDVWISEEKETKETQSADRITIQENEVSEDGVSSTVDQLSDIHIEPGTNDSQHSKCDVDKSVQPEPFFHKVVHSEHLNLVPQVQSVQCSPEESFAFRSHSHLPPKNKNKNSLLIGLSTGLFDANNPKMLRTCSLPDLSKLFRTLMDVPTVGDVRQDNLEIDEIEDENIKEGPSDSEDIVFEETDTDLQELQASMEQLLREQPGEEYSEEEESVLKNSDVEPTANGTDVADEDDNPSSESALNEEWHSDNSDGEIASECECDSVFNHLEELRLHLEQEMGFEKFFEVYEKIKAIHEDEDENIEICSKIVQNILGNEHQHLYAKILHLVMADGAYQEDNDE
Conditions: at 0.1 µM.

For experiment [13], the target named is T5, Serine/threonine-protein kinase Nek1 (Homo sapiens). The conditions noted are these: at 1 µM.
The target of experiment [14] is T6, Serine/threonine-protein kinase Nek2 (Homo sapiens) (UniProt P51955).
T6 sequence (whole entry): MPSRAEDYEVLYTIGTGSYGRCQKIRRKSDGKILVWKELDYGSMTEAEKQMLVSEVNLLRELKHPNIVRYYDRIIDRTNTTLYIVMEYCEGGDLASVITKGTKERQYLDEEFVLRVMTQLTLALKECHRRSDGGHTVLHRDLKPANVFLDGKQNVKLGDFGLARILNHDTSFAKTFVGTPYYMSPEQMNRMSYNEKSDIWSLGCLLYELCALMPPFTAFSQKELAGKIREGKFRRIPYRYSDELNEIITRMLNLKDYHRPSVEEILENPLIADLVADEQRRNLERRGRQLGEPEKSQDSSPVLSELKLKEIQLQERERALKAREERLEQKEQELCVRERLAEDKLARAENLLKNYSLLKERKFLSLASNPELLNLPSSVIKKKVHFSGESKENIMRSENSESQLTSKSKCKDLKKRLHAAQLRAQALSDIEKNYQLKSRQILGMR
The conditions noted are these: at 0.1 µM.

Experiment [15] addresses T6, Serine/threonine-protein kinase Nek2 (Homo sapiens). The conditions noted are these: at 1 µM.
In experiment [16] the target is Serine/threonine-protein kinase Nek6 (Homo sapiens) (UniProt Q9HC98). Conditions: at 0.1 µM.
Serine/threonine-protein kinase Nek6 (Homo sapiens), sequence (Q9HC98 whole entry): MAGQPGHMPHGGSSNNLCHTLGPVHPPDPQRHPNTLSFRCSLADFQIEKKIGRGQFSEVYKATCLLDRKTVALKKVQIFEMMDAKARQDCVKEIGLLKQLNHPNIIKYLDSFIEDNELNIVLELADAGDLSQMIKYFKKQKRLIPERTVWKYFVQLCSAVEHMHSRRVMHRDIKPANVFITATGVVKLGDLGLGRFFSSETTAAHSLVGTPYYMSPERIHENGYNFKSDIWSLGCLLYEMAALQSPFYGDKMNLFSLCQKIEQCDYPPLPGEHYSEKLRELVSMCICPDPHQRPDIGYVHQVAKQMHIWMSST
Experiment [17] has the same target. The conditions noted are these: at 1 µM.
Experiment [18] has as its target Serine/threonine-protein kinase Nek7 (Homo sapiens) (UniProt Q8TDX7). The conditions noted are these: at 0.1 µM.
For experiment [19] the target is unchanged. The conditions noted are these: at 1 µM.
Experiment [20] has as its target T7, Serine/threonine-protein kinase Nek9 (Homo sapiens) (UniProt Q8TD19).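 Note: reported value is the mean percent inhibition of NEK9.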
T7 sequence (whole entry): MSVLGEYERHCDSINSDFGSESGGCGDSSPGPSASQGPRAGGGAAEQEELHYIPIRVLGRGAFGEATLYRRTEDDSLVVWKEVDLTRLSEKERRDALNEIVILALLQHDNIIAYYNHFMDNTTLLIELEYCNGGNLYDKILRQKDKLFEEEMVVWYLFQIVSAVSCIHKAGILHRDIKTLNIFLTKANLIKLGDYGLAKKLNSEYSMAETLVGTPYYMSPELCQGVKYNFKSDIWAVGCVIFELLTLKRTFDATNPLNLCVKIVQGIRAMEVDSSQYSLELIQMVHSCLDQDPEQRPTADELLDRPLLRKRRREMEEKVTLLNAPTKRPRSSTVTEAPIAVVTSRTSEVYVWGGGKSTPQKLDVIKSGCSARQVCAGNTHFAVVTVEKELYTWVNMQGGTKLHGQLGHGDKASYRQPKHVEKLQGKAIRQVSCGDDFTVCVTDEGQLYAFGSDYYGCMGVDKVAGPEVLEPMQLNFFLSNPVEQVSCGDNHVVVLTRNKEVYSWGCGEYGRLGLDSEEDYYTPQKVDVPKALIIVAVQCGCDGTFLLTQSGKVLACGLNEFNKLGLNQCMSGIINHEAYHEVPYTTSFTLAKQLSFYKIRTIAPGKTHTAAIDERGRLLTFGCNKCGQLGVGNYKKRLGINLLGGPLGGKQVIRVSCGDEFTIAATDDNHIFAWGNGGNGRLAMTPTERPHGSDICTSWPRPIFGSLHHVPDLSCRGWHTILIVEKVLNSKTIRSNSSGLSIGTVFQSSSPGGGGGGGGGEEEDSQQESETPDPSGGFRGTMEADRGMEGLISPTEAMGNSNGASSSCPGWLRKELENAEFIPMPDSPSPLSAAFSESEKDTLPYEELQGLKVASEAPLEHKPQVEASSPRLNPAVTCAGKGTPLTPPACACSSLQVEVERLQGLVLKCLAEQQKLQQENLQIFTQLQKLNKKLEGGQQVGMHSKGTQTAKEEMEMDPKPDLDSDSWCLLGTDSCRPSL
The conditions noted are these: at 0.1 µM.

Serine/threonine-protein kinase Nek7 (Homo sapiens), sequence (Q8TDX7 whole entry, looked up): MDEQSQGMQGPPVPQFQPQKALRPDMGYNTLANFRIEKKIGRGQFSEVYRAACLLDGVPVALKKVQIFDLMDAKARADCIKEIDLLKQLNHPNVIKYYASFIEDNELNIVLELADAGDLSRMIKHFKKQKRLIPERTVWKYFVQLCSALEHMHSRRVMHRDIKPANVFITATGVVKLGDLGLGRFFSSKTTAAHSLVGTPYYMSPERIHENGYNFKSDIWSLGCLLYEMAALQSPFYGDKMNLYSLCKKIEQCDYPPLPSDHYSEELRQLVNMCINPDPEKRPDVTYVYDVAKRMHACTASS
Sphingosine kinase 1 (Homo sapiens), sequence (Q9NYA1 whole entry): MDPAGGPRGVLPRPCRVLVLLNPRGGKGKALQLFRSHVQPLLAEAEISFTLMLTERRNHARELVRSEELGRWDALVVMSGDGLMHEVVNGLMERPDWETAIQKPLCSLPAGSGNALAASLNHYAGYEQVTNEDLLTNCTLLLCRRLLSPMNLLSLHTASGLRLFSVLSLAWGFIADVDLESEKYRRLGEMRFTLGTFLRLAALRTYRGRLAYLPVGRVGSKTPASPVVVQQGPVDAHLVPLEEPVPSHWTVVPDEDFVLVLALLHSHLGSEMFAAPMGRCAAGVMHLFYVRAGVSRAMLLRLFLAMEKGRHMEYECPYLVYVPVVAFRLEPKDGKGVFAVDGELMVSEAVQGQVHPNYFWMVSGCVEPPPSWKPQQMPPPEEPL

In the case of `CCn1cc(-c2ccnc3[nH]ccc23)c(-c2cccc(NC(=O)Nc3ccc(OCc4ccccc4)cc3)c2)n1`, the inhibition in [1] is -4.04%; in experiment [2], -0.83%; in experiment [3], -0.59%; in experiment [4] it was 9.36%; in experiment [5], -1.27%; in experiment [6], 1.99%. The inhibition in experiment [7] was -6.8%; in [8] it was 4.3%; in experiment [9] it was 5.23%; in [10] it was -4.18%; in [11] it was 3.46%; in experiment [12], 1.35%. For the same molecule, the inhibition was 0.82% in experiment [13]; 0.4% in experiment [14]; -1.01% in [15]; -0.55% in [16]; -0.07% in [17]; -1.04% in experiment [18]. The inhibition in experiment [19] was -5.21%; in experiment [20] it was 3.07%.
